From PubChem BioAssay
D1 potentiator: human D1 dopamine receptor positive modulation; hit rate 0.036% among 360,000; HEK293 TREx D1 cells, calcium flux, dopamine EC20 potentiation; P21728; potentiation, % at 10 µM; in the data active means potentiation above about 30%; further: 0% is about no effect
Target sequence (P21728 whole entry, looked up): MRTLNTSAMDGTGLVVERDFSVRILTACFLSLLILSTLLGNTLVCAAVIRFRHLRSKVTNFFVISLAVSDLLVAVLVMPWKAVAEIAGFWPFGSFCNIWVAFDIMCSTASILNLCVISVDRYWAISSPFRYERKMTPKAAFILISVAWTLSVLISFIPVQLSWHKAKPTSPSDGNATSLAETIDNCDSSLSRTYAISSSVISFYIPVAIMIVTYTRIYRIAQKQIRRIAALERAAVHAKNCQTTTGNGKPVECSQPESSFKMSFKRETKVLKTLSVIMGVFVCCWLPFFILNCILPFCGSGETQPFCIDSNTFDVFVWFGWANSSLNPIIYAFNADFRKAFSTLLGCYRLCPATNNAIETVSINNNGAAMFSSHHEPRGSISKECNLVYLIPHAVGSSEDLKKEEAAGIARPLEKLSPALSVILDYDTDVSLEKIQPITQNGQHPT
TRHR agonist: activates the human TRH receptor. TRHR cells, calcium flux fluo-8, FDSS agonist mode. activation, % at 2 µM. hit rate 0.18% among 360,000. AID 493084; further: 0% is about no effect
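TRHR-expressing cells loaded with fluo-8 calcium dye; 23 nL library compound pin-transferred, kinetic FDSS fluorescence (Ex 480/Em 530) recorded about 180 s for agonist-induced calcium release, before a 10 nM TRH EC20 addition for potentiator mode.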
D1 agonist: human D1 receptor agonism. HEK293 T-REx D1 cells, calcium flux, agonist mode. activation, % at 2 µM. hit rate 1% among 360,000; further: 0% is about no effect
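Agonism was scored from calcium flux recorded over 180 s (1 read/s) after pintool compound addition, following a 10-cycle baseline. Cells were inducible force-coupled HEK293 TREx D1, plated overnight at 30 C and loaded with no-wash calcium dye.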
TRHR enhancer: TRH receptor (human) allosteric enhancement; P34981; TRHR cells, fluo-8 calcium fluorescence, EC20 TRH enhancement; enhancement, % at 2 µM; hit rate 0.66% among 360,000; AID 493056; in the data active means enhancement above about 30%; further: 0% is about no effect
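TRHR-expressing cells loaded with fluo-8 calcium dye were read kinetically (ex 480/em 530) during compound addition, then stimulated with an EC20 of TRH (10 nM final). Enhancement of the Gq-mediated intracellular calcium response was scored.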
D1 antagonist: blocks dopamine activation of the human D1 receptor | P21728 | HEK293 TREx D1 cells, calcium flux, dopamine EC80; hits give low values | activity change, negative = inhibition, % at 10 µM | hit rate 3.2% among 360,000; in the data active means activity change below about -30%; further: on the % scale 0 is the no-effect control and ±100 the full control effect
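Tetracycline-induced HEK293 Trex D1 cells, force-coupled to calcium, dye-loaded; compounds added and read 180 s, then EC80 dopamine added and calcium flux tracked kinetically another 180 s.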
Numbers without * were called inactive; . = no result given. Only some compounds are listed: those with a hit (about 4.7% of all), similar ones and a draw of the others. Unless noted, no stated cut-off is given here; in the data, active means activation above about 30%; inactive means the rest.

SMILES	D1 potentiator	TRHR agonist	D1 agonist	TRHR enhancer	D1 antagonist
CC(C)(C)CN1C(N)=NC[C@@H]1Cc1ccc(O)cc1	0	-1	2	-5	-45*
COCCNC(=O)c1cc2sccc2n1C	-7	0	1	5	-8
Cc1csc2nc(COc3ccc(NC(=O)COc4ccccc4F)cc3)cc(=O)n12	-3	0	6	12	-19
O=C(c1ccc2c(c1)CCN2S(=O)(=O)c1ccccc1)N1CCN(c2ccccc2)CC1	-5	0	1	33*	1
COc1ccc(NC(=O)CC2SC(=NCC3CCCO3)NC2=O)cc1 (stereo not given)	-11	0	3	-6	-47*
Cc1c(-c2ccc(F)cc2)nc(N)c(C#N)c1-c1cccnc1	5	-1	2	4	10
CC1=C(c2ccc(C)c(C)c2)S(=O)(=O)N(Cc2ccc(C(=O)NCc3cccc(C)c3)cc2)C1=O	-6	1	7	-1	12
CCNc1nc(N2CCOCC2)nc(N(c2ccccc2)c2ccccc2)n1	-8	-1	0	37*	15
O=C(NCCCN1CCN(c2ccccc2F)CC1)C1COc2ccccc2C1 (stereo not given)	-4	0	6	-1	-34*
CC(=O)c1ccc(NC(=S)N(CCCN(C)C)Cc2ccccc2)cc1	-2	1	8	3	4
C=CCNCCCCOc1ccc(OCc2ccccc2)cc1	-5	1	45*	-1	-6
CCCn1cccc(C(=O)Nc2ccc(OC)cc2)c1=O	-2	0	3	1	-3
COc1cccc(NS(=O)(=O)c2c(C)nc3sccn3c2=O)c1	0	0	8	-3	-43*
COc1cc(Cl)c(C)cc1NC(=O)c1cc2c(s1)-c1c(C)cccc1OC2	-4	0	-1	-17	8
CCC(C)NC(=O)Cn1c(=O)n(-c2cc(OC)cc(OC)c2)c(=O)c2ccccc21 (stereo not given)	0	0	-2	-1	-9
CSc1ccc(CCNC(=O)c2ccc(-c3nc(COc4ccc(C)cc4)c(C)o3)cc2)cc1	0	0	3	-1	2
Cc1ccc(CN2CCCn3nc(C(=O)NCCC(C)C)cc3C2=O)cc1	0	-1	2	-4	7
Cc1ccc(NS(=O)(=O)c2cc(Br)cnc2N)c(Cl)c1	-5	-1	8	-1	6
CCOC(=O)CC(=O)CSc1nc2c(sc(=S)n2-c2ccccc2)c(=O)[nH]1	-3	0	2	-6	-3
CC1=C(C(=O)Nc2ccccc2C)C(c2ccccn2)n2nc(SCc3ccccc3F)nc2N1 (stereo not given)	0	-1	4	0	-7
CCCCCCN1C=CC=C/C1=C\C=C(C#N)C#N	7	28	64*	-3	-7
COc1ccc(CNCCC(c2ccc(OC)cc2)c2ccccc2OC)cc1 (stereo not given)	-1	1	30*	3	-4
CCO[C@@H]1OC(C(=O)N2CCN(C)CC2)=C[C@H](C(C)(C)C)[C@H]1CCCO	8	0	-3	35*	18
COC(=O)CSc1ncnc2c1cnn2Cc1ccccc1	-3	-1	42*	-2	36
CCOC(=O)N1CCN(CC(=O)N2c3ccccc3Sc3ccccc32)CC1	12	-1	47*	8	-5
SMILES	D1 potentiator	TRHR agonist	D1 agonist	TRHR enhancer	D1 antagonist
CCCCN(C)C1=CC2=CC(=C(C#N)C#N)CCC2CC1 (stereo not given)	1	261*	490*	-9	-85*
COC(=O)c1c(-c2cccs2)csc1NC(=O)c1ccc(C)cc1	1	1	1	29	11
COc1cccc(CC(=O)N2CCCC(CO)(Cc3ccc(F)cc3F)C2)c1 (stereo not given)	-5	0	7	-7	-47*
CCn1c(CNc2ccc(OC)cc2)nnc1SCC(=O)N1CCCc2ccccc21	-4	-1	0	-12	-23
COc1ccc(OCC(=O)Nc2cc(-c3nc4ccccc4o3)ccc2Cl)cc1	-2	0	0	3	-12
O=S(=O)(NCc1csc(-c2ccccc2)n1)c1ccccc1	-1	-1	-1	-1	2
Cc1ccc2onc(CC(=O)Nc3cccc(C(F)(F)F)c3)c2c1	-6	1	0	-19	-75*
O=C1c2ccccc2C(=O)N1CCN1CCCCC1	-1	0	8	-8	-11
COc1cccc(N2CCN(C(=O)c3cc4cc5cc(C)ccc5nc4s3)CC2)c1	-2	0	1	0	-16
CC(=O)Nc1cccc(C(=O)OCC(=O)c2ccc(S(=O)(=O)N3CCCCC3)cc2)c1	-4	0	8	-8	-37*
N#C/C(=C/c1ccc(CNC(=O)C(=O)Nc2cc(Cl)cc(Cl)c2)o1)C(=O)NCc1cccnc1	-5	-1	0	19	-63*
Nc1nc(Nc2ccccc2F)sc1C(=O)c1ccccc1	6	-3	34*	22	7
COc1ccc(C(=O)NC(CO)c2nnc(SCc3ccc(Cl)c(Cl)c3)n2C)cc1 (stereo not given)	0	0	0	-4	-34*
Cc1ccc(SCc2nnc(NC(=O)c3ccccc3)s2)cc1	-7	-3	2	3	-42*
Cc1ccc(NC(=S)N(CCCN2CCOCC2)Cc2ccco2)cc1C	0	1	-1	-1	8
COc1ccc(-n2ccnc(NCc3ccc(Cl)cc3)c2=O)cc1	0	-1	5	10	10
COc1cccc(Nc2sc(C(=O)c3ccc4c(c3)OCO4)c(N)c2S(=O)(=O)c2ccccc2)c1	4	1	30	6	3
COc1ccc(C(=O)NCCSc2c(C)[nH]c3ccccc23)cc1	0	0	7	-2	-24
COc1ccc(NS(=O)(=O)c2csc(C(=O)Nc3ccccc3)c2)cc1	-5	-1	17	0	-42*
Cc1cc(NC(=O)CSc2ccc3nnc(-c4ccccn4)n3n2)no1	-11	4	3	1	-32*
Oc1c(C(c2ccccc2)N2CCOCC2)sc2nc(-c3ccco3)nn12 (stereo not given)	-1	0	-1	5	.
O=C(Nc1ccc(F)cc1)c1ccc2c(=O)n3c(nc2c1)CCCCC3	-11	0	4	-14	-6
CCOc1ccc(NC(=O)C(C)Oc2ccc(C#N)cc2)cc1S(=O)(=O)N1CCCC1 (stereo not given)	-4	5	38*	-1	0
COc1cccc(C(=O)N2CCCCC2CCN2CCCCC2)c1 (stereo not given)	-2	1	4	-3	-5
Cc1ccc(-c2nc(N3CCN(S(=O)(=O)c4ccc(F)cc4)CC3)c3ccc(Cl)cc3n2)cc1	1	-1	3	1	-41*
